“And” between values parts separate entries of the source, which are not always exact repeats. Identical values can stand only once. About 100 (5%) of roughly 2,000 compounds were called active. Cut-off read from the data, not from the text of the source: active = z-score above about 2; inactive = the rest. The list comes from a sample in which actives are over-represented; it also holds similar structures and randomly drawn compounds.
Test: modulators of mitochondrial supercomplex assembly, cell-based, luminescence, Hoechst nuclei count (AID 1645838);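 note: control cybrid cells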;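 for z-score: higher means more mitochondrial supercomplex formation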
Details: Cells, luminescence/Hoechst cell count ratio, supercomplex reporter; for z-score: stronger effect = higher value; for cell count: measured here: cell number, Hoechst nuclei count
[1] = library stock concentration (final well concentration not given) 46 uM
[2] = library stock concentration (final well concentration not given) 278 uM
[3] = library stock concentration (final well concentration not given) 1.67 mM
[4] = library stock concentration (final well concentration not given) 10 mM
[5] = library stock concentration (final well concentration not given) 80 uM
[6] = library stock concentration (final well concentration not given) 400 uM
[7] = library stock concentration (final well concentration not given) 2 mM

SMILES: CCCCCCCC/C=C\CCCCCCCCCCCCCC(=O)N[C@@H](CO)[C@H](O)/C=C/CCCCCCCCCCCCC
- z-score: 0.191 (inactive)
- cell count: 5540

SMILES: CCCCC[C@H]1/C=C/[C@@H]2[C@@H](C/C=C\CCCC(=O)O1)[C@@H](O)C[C@H]2O
- z-score: -1.49 (inactive)
- cell count: 5780

SMILES: Cn1c2cc(S(C)=O)sc2c2cnn(Cc3cccc(N)c3)c(=O)c21 (configuration not stated)
- z-score [1]: 0.266 (inactive)
- z-score [2]: 0.15 (inactive)
- z-score [3]: -0.3 (inactive)
- z-score [4]: -0.338 (inactive)
- cell count [1]: 6150
- cell count [2]: 6110
- cell count [3]: 6540
- cell count [4]: 6600

SMILES: O=P(O)(O)O[C@H]1[C@@H](O)[C@H](O)[C@@H](OP(=O)(O)O)[C@H](OP(=O)(O)O)[C@H]1O
- z-score: -0.14 (inactive)
- cell count: 4340

SMILES: COC(=O)NC(C)CNc1nccc(-c2cn(C(C)C)nc2-c2cc(Cl)cc(NS(C)(=O)=O)c2F)n1 (configuration not stated)
- z-score [1]: -0.459 (inactive)
- z-score [2]: -0.411 (inactive)
- z-score [3]: 0.775 (inactive)
- z-score [4]: 4.21 (active)
- cell count [1]: 6450
- cell count [2]: 6190
- cell count [3]: 4330
- cell count [4]: 1620

SMILES: CCN(C)C(=O)Oc1cccc(C(C)N(C)C)c1 (configuration not stated)
- z-score [5]: -0.403 (inactive)
- z-score [6]: -0.339 (inactive)
- z-score [7]: -0.314 (inactive)
- z-score [4]: -0.639 (inactive)
- cell count [5]: 6790
- cell count [6]: 6310
- cell count [7]: 6660
- cell count [4]: 6230

SMILES: CC(C)(C)n1nc(-c2ccc(Cl)cc2)c2c(N)ncnc21
- z-score [5]: -0.14 (inactive)
- z-score [6]: 0.32 (inactive)
- z-score [7]: 0.695 (inactive)
- z-score [4]: 1.68 (inactive)
- cell count [5]: 5420
- cell count [6]: 5110
- cell count [7]: 5300
- cell count [4]: 4150

SMILES: CC(C)(C)n1nc(Cc2cccc3ccccc23)c2c(N)ncnc21
- z-score: -0.348 (inactive)
- cell count: 5760

SMILES: Cc1ccc(-c2nn(C(C)(C)C)c3ncnc(N)c23)cc1
- z-score [1]: 0.0479 (inactive)
- z-score [2]: 0.621 (inactive)
- z-score [3]: 1.98 (active)
- z-score [4]: 5.9 (active)
- cell count [1]: 6410
- cell count [2]: 5940
- cell count [3]: 6220
- cell count [4]: 4640

SMILES: COc1cc(Cc2cnc(N)nc2N)c2c(c1OC)OC(C1CC1)C=C2 (configuration not stated)
- z-score [5]: -0.274 (inactive)
- z-score [6]: -0.19 (inactive)
- z-score [7]: -0.518 (inactive)
- z-score [4]: -0.337 (inactive)
- cell count [5]: 5160
- cell count [6]: 5070
- cell count [7]: 5260
- cell count [4]: 4960

SMILES: CC(Sc1nc2ccccc2[nH]1)C(=O)N/N=C/c1cc(Br)ccc1O (configuration not stated)
- z-score: -0.336 (inactive)
- cell count: 5170

SMILES: CC(Sc1nc2ccccc2[nH]1)C(=O)NN=Cc1cc(Br)ccc1O (configuration not stated)
- z-score [1]: -1.02 (inactive)
- z-score [2]: -0.707 (inactive)
- z-score [3]: -0.734 (inactive)
- z-score [4]: 3.92 (active)
- cell count [1]: 7560
- cell count [2]: 6830
- cell count [3]: 7060
- cell count [4]: 3080

SMILES: CC/C=C\C/C=C\C/C=C\C/C=C\C/C=C\C/C=C\CCC(=O)NCCO
- z-score: -0.366 (inactive)
- cell count: 5340

SMILES: COc1ccc(CCOC2CCCCC2N2CCC(O)C2)cc1OC (configuration not stated)
- z-score [5]: 0.0501 (inactive)
- z-score [6]: 0.255 (inactive)
- z-score [7]: -0.0276 (inactive)
- z-score [4]: -0.648 (inactive)
- cell count [5]: 5440
- cell count [6]: 4950
- cell count [7]: 5110
- cell count [4]: 5070

SMILES: CN1CCN(c2ccc(Nc3cc(-c4cccc(-n5ccc6cc(C7CC7)cc(F)c6c5=O)c4CO)cn(C)c3=O)nc2)CC1
- z-score [1]: -0.128 (inactive)
- z-score [2]: 0.295 (inactive)
- z-score [3]: 0.189 (inactive)
- z-score [4]: 2.34 (active)
- cell count [1]: 6870
- cell count [2]: 6260
- cell count [3]: 6670
- cell count [4]: 4620

SMILES: Cc1ccc(-c2ccc3c(c2)C=C(C(=O)Nc2ccc(C[N+](C)(C)C4CCOCC4)cc2)CCC3)cc1
- z-score [5]: 0.0335 (inactive)
- z-score [6]: -0.0352 (inactive)
- z-score [7]: 0.025 (inactive)
- z-score [4]: 0.462 (inactive)
- cell count [5]: 6000
- cell count [6]: 5610
- cell count [7]: 5740
- cell count [4]: 4810

SMILES: CCCCc1ccc(O)cc1O
- z-score [5]: -0.0561 (inactive)
- z-score [6]: -0.187 (inactive)
- z-score [7]: -0.116 (inactive)
- z-score [4]: -0.378 (inactive)
- cell count [5]: 5090
- cell count [6]: 5680
- cell count [7]: 5060
- cell count [4]: 5370

SMILES: CCC1C(=O)N(C)c2cnc(Nc3ccc(C(=O)NC4CCC(N5CCN(CC6CC6)CC5)CC4)cc3OC)nc2N1C(C)C (configuration not stated)
- outcome (library stock 80 µM): inactive; censored for cell count
- outcome (library stock 400 µM): inactive; censored for cell count
- outcome (library stock 2 mM): inactive; censored for cell count
- outcome (library stock 10 mM): inactive; censored for cell count

SMILES: CC(C)c1ccc(-c2cc(=O)c3ccccc3o2)cc1
- z-score [5]: 0.0844 (inactive)
- z-score [6]: 1e-05 (inactive)
- z-score [7]: -0.0931 (inactive)
- z-score [4]: -0.264 (inactive)
- cell count [5]: 5390
- cell count [6]: 5660
- cell count [7]: 5670
- cell count [4]: 5910

SMILES: CCc1nc(N)nc(N)c1-c1ccc(Cl)cc1
- z-score [1]: -0.369 (inactive)
- z-score [2]: -0.308 (inactive)
- z-score [3]: -0.256 (inactive)
- z-score [4]: 2.87 (active)
- cell count [1]: 6220
- cell count [2]: 5950
- cell count [3]: 4990
- cell count [4]: 2210

SMILES: Cc1nc(C(=O)N2CCCC2Cc2nnc(-c3ccccc3)o2)c(-c2ccccc2F)s1 (configuration not stated)
- z-score [5]: -0.436 (inactive)
- z-score [6]: -0.462 (inactive)
- z-score [7]: -0.287 (inactive)
- z-score [4]: -0.37 (inactive)
- cell count [5]: 6270
- cell count [6]: 5950
- cell count [7]: 5640
- cell count [4]: 5740

SMILES: CCCCC[C@H](O)/C=C/[C@H]1C(=O)C[C@H](O)[C@@H]1C/C=C\CCCC(=O)OCC(O)CO (some centres not stated)
- z-score: 0.539 (inactive)
- cell count: 4970

SMILES: CCCCC[C@H](O)/C=C/[C@@H]1[C@@H](C/C=C/CCCC(=O)O)[C@@H](O)C[C@H]1O
- z-score: -0.886 (inactive) and -1.17 (inactive)
- cell count: 5940 and 5560

SMILES: CC(=O)Nc1ccc(NC(=S)NC(=O)c2ccc(C(C)(C)C)cc2)cc1
- z-score: 1.3 (inactive)
- cell count: 5410

SMILES: COc1ccc(C(=O)Nc2sc(Nc3ccccc3)nc2C(N)=O)cc1
- z-score [5]: 0.24 (inactive)
- z-score [6]: 0.382 (inactive)
- z-score [7]: -0.143 (inactive)
- z-score [4]: 1.05 (inactive)
- cell count [5]: 4690
- cell count [6]: 4800
- cell count [7]: 4780
- cell count [4]: 4300

SMILES: CC(=O)Nc1ccc(C(=O)Nc2sc(Nc3ccccc3)nc2C(N)=O)cc1
- z-score [5]: 0.365 (inactive)
- z-score [6]: 0.37 (inactive)
- z-score [7]: 2.89 (active)
- z-score [4]: 5.1 (active)
- cell count [5]: 5180
- cell count [6]: 5070
- cell count [7]: 3500
- cell count [4]: 2950

SMILES: CCCCC[C@H](O)CC[C@@H]1[C@@H](CCCCCCC(=O)O)[C@@H](O)C[C@H]1O
- z-score: -0.187 (inactive)
- cell count: 5660

SMILES: COc1cc(Nc2ncc(F)c(Nc3ccc4c(n3)NC(=O)C(C)(C)O4)n2)cc(OC)c1OC
- z-score [5]: -0.348 (inactive)
- z-score [6]: -0.268 (inactive)
- z-score [7]: 0.433 (inactive)
- z-score [4]: 2.15 (active)
- cell count [5]: 4400
- cell count [6]: 3910
- cell count [7]: 3800
- cell count [4]: 1990

SMILES: CCCCCCCCCCCCCCNC(=O)C1CCCCC1
- z-score: -0.131 (inactive)
- cell count: 5060

— PubChem BioAssay AID1645838 (ICCB-Longwood Screening Facility, Harvard Medical School, 2021)
